Hit rate of the full screen: of about 69,000 compounds, about 8,600 (12%) showed an effect of 50% or more. The list comes from a sample in which strong results are over-represented; it also holds similar structures and randomly drawn compounds.

Consider 110 molecules from ChEMBL document CHEMBL4513216, “Probing the Open Global Health Chemical Diversity Library for Multistage-Active Starting Points for Next-Generation Antimalarials” (ACS Infect Dis, 2020).

The test has as its system Plasmodium berghei. As to the kind of experiment: Screen against P. berghei liver stage (PbLuc), transformed with Luciferase, at 10uM. The test is classed as functional, HepG2. To be noted: tested at 10 uM.
On to `CC(C)C(C)n1nccc1NC(=O)Cn1cnc2ccccc21` (stereo not given), for which the INHIBITION came to -8.99%.
With `COCCN1CCCn2cnc(CNC(=O)N(C)C)c2C1`, the INHIBITION is 29.8%.
On to `Cc1noc(C(C)C)c1C(=O)NCC(c1ccccc1)N(C)C` (stereo not given), for which the INHIBITION came out at -7.35%.
In the case of `Cc1cc(NC(=O)N2CCN(c3cccs3)CC2)ccc1C(N)=O`, the INHIBITION is 41%.
In the case of `O=C(NCCc1cc2nc(-c3ccncc3)ccn2n1)C1CC1`, the INHIBITION was found to be 23.6%.
To `CSCc1cc(F)ccc1CNCc1cccnc1` belongs 35.4%.
Under `Cc1ccc(-c2n[nH]cc2CNCC2CCN(CC(F)(F)F)C2)o1` (stereo not given) stands 27.5%; under `CC(=O)N1CCN(C(=O)CN2CCCC2c2c(C)nn(C)c2C)CC1` (stereo not given), 50.1%; under `CC(NC(=O)N(C)Cc1ccncc1)c1nncn1C` (stereo not given), 13.7%.
Take `CC1c2ncc(Cn3cncn3)n2CCN1C1CCOCC1` (stereo not given): the INHIBITION is given as 2.01%.
To `COc1c(C2CCCN2Cc2nc(C)c(C)o2)c(C)nn1C` (stereo not given) belongs 11.2%.
Under `Cn1cc(CN2CCCC3(CCN3S(C)(=O)=O)C2)cn1` (stereo not given) stands 28.7%; under `Cc1ccc(-n2nnnc2SCN2CCCCC2=O)cc1C`, 63.8%.
Under `O=C(Cc1ccccn1)N1CCc2ncnc(N3CCCC3)c2CC1` stands -10.3%; under `O=C(CCN1CCOC1=O)Nc1cnn(-c2ccccc2Cl)c1`, 13.3%; under `Cc1cc(C)c(Cn2cncn2)cc1CN1CC[C@@H]2CC[C@H](C1)N2`, 19.4%.
`CC(NC(=O)C1=NN(C)C(=O)CC1)c1cccc(Cl)c1` (stereo not given): the INHIBITION was 24.3%.
With `N#Cc1cccc(CN2CCC3(CC2)CC(c2ccncc2)C(=O)N3)c1` (stereo not given), the INHIBITION was -1.26%.
Under `CCN1C[C@@H]2CN(S(=O)(=O)c3cccs3)C[C@@H]2C1=O` stands -24.5%; under `O=C(CCNC(=O)c1ccoc1)Nc1c(F)cccc1F`, -16.7%; under `CCOC(=O)N1CC(=O)N(Cc2cccc(OC)c2OC)CC(O)C1` (stereo not given), 0.284%.
As for `COCCN(C)C[C@H]1C[C@H](CO)CN(C(=O)c2ccn(C)c(=O)c2)C1`, the INHIBITION was determined as 11.7%.
Under `COc1cc2nc3n(c(=O)c2cc1OC)CCN(C(=O)C(C)(C)C)CC3` stands 32.3%; under `CCN(CC)S(=O)(=O)N(C)Cc1ccc2c(c1)OCCO2`, -85%.
Under `Cc1ccc(N2C[C@H]3CCC[C@@]3(COc3cccnc3)C2)nn1` stands -44.2%.
`Cn1cc(C(=O)OC2CN(c3nc4c(C(F)(F)F)cccc4s3)C2)nn1`: the INHIBITION turned out to be -45.6%.
To `Oc1ccc2oc3c(c2c1CN1CCOCC1)CCCC3` belongs -115%; to `CN1CCOC(C)(C(=O)Nc2nc(C(C)(C)C)cs2)C1` (stereo not given), 7.5%; to `C[C@H]1C[C@@H]2CCN(Cc3ccccn3)C[C@H]2O1`, 15.9%.
As to `O=C(NC1CC1)C1(Cc2ccccc2-c2ccncc2)CCOCC1`, the INHIBITION is recorded as 76.1%.
Under `O=C(c1cscn1)N1CCc2ncc(CN3CCCC3)n2CC1` stands 23.1%.
As for `COCCN1C[C@H]2[C@@H](C1)N(Cc1cnn(C)c1)CC[C@H]2OC`, the INHIBITION is on record as -4.88%.
Under `CN1CCN(Cc2ccncc2)C(=O)C12CCN(Cc1ccsc1)CC2` stands 1.34%.
Under `CC(=O)N[C@@H]1CN(C(=O)CC2CCOCC2)C[C@H]1O` stands -5.8%.
To `COCCN(C)C[C@@H]1CN(C(=O)NC2CCCCC2)C[C@@H]1CO` belongs 50.2%; to `O=C(C1CC1)N1CCC(Oc2ccccc2Cl)CC1`, 88.1%.
As to `Cc1cn[nH]c1C1COCCN1S(=O)(=O)c1cn[nH]c1` (stereo not given), the INHIBITION came out at 23.2%.
To `CN(C)C[C@]12COC[C@H]1CN(Cc1ccccn1)C2` belongs 87.7%.
Under `Cc1ncc(CN2CCCC2c2ccc(C(=O)NCc3ccoc3)s2)s1` (stereo not given) stands 37.4%; under `c1cc(CN2CCO[C@H]3[C@H](OCC4CCOCC4)CC[C@@H]32)co1`, -34.9%.
`O=C(Nc1cccnc1)[C@H]1CO[C@H]2CCN(c3ncc(F)cn3)C[C@H]2C1`: the INHIBITION was 25.4%.
In the case of `CCN1CCN(C(=O)C2CCCc3[nH]ncc32)CC1` (stereo not given), the INHIBITION was -24.9%.
Regarding `O=C(c1cnc2c(cnn2C2CCCC2)c1)N1CCCSCC1`, the INHIBITION is 36.1%.
Regarding `CC(C)(C)c1cc(NC(=O)CN2CCCC2Cn2cccn2)on1` (stereo not given), the INHIBITION is 53%.
Under `CCNC(=O)CNCc1c(C(C)C)nn(C)c1N1CCOCC1` stands 11.35%; under `CCc1cnc2c(c1Nc1ccc3c(c1)OCO3)c(=O)n(C)c(=O)n2C`, 4.35%.
To `OC(COc1ccc(F)cc1)CN1CCC(c2ccn[nH]2)CC1` (stereo not given) belongs 37.9%; to `Cc1nc(C2(O)CCCNCC2)sc1CCOc1ccccc1` (stereo not given), 49.6%.
Consider `CCn1nnc2c1C(COC)CN(Cc1ccsc1)C2` (stereo not given), for which the INHIBITION is listed as 21%.
Under `N#CC(NC(=O)CCCOc1cccnc1)c1ccccc1Cl` (stereo not given) stands 40.9%; under `COc1ccc(S(=O)(=O)Nc2cnc(N(C)C)nc2)cc1`, 40.6%; under `N#Cc1cccc(C(=O)N2CCc3c(COCC4CC4)cncc3C2)c1`, 18.7%.
Under `Cn1cc(CCNC(=O)c2cc3ccccc3nc2N2CCCC2)cn1` stands 59.4%.
Consider `CC(=O)N1CC[C@@H]2O[C@H](C(=O)Nc3nc(C)cs3)C[C@@H]21`, for which the INHIBITION was found to be -24.1%.
Under `CCn1c(C)cc(C(=O)N2CCCC(n3ccnc3C)C2)c1C` (stereo not given) stands -11.3%; under `Cc1nccn1C1CCCN(C(=O)CCNc2ncccn2)C1` (stereo not given), 5.03%.
Under `Cc1c[nH]c(C2COCCN2S(=O)(=O)c2cn[nH]c2)n1` (stereo not given) stands -8.12%; under `Cc1ccc(CC(=O)N2CCCC(n3ccnc3C(C)C)C2)cn1` (stereo not given), -9.19%; under `Cc1noc([C@@H]2C[C@H]3OCC[C@H]3N(CC3CCCC3)C2)n1`, 29.9%.
`Cn1cc(CN2CCCC3(CCN(C(=O)c4cnccn4)C3)C2)cn1` (stereo not given): the INHIBITION is 49.7%.
For the molecule `O=C(C[C@@H]1COC[C@H]2CN(Cc3cccnc3)C[C@@H]12)NCC1CC1`, the INHIBITION turned out to be 54.4%.
For `c1cc2nccc(CC3CCCN(Cc4c[nH]cn4)CC3)c2cn1` (stereo not given), the INHIBITION is 75.3%.
Under `Cn1cc(CN2CCCC(c3nc(O)cc(-c4cccs4)n3)C2)cn1` (stereo not given) stands -15.1%; under `Cc1nnc(NCCC(=O)NCc2ccccc2)c(C#N)c1C`, 12.3%.
Consider `Cc1ccoc1C(=O)N1CCCN(Cc2cnn(C)c2)CC1`, for which the INHIBITION is reported as 15.6%.
To `O=C(C1CCOC1)N1C[C@H]2CN(Cc3cccc(F)c3)C(=O)[C@H]2C1` (stereo not given in full) belongs 34.9%; to `CNC(=O)c1cc2c(nc1N(C)C)CCN(S(=O)(=O)C1CC1)CC2`, 9.3%.
Under `CCCN1CCC(NC(=O)c2csc(C)c2-c2ccc(C)cc2)CC1` stands 1.56%.
For `Cc1cccc(CO[C@@H]2CC[C@H]3[C@H]2OCCN3Cc2cc(C)on2)n1`, the INHIBITION was determined as -46.8%.
To `CCc1ccc(C(=O)N2CCCN(Cc3csc(CC)n3)CC2)o1` belongs -7.25%; to `CN(C)C(CNC(=O)NCCS(C)(=O)=O)c1ccco1` (stereo not given), -18.3%.
Under `CC(C)CCN1C[C@@H]2C[C@H](C(=O)NCc3ccccc3)[C@H](C1)O2` stands 11.6%; under `N[C@@H]1CCC[C@@H](Oc2ccc(F)cc2Oc2cccc(F)c2)[C@@H]1O`, 23.2%; under `O=S(=O)(Cc1cccc(Cl)c1)CC(O)Cn1cccn1` (stereo not given), 57.5%.
Take `Cc1cc(C(=O)N(C)Cc2ccn[nH]2)c(NC(=O)C(C)(C)C)s1`: the INHIBITION is on record as 51.3%.
For `Cc1nn(CCC(=O)NC2CCCOC2)c(C)c1C` (stereo not given), the INHIBITION came to 3.35%.
`COCCC(=O)Nc1ccnn1-c1ccccc1`: the INHIBITION is recorded as 67.1%.
To `c1ccc(-c2cc(CN3CCCC(Cn4cncn4)C3)on2)cc1` (stereo not given) belongs 11.6%.
For the molecule `Cc1c[nH]nc1C1CN(c2cnccn2)CCO1` (stereo not given), the INHIBITION was 24.05%.
Under `COC(=O)c1ccc(C2SC(C)=Nc3c2c(=O)[nH]n3C2CCCC2)cc1` (stereo not given) stands 76.3%; under `CO[C@H]1CN(C(=O)c2cccnc2)[C@@H]2CCCO[C@H]12`, -14.7%; under `O=C(c1cccc2c1OCO2)N1CCC(N2CCCC2)CC1`, -17.4%.
To `CC(C)C1CCCN1CCCc1nc(-c2cccs2)no1` (stereo not given) belongs -4.94%; to `CC(C)C(O)C1(CNC(=O)Nc2ccc(CN3CCOC3=O)cc2)CC1` (stereo not given), 65.3%; to `CC(=O)N1CCC2(CC1)c1ncc(-c3cccnc3)n1CCN2C`, 58.4%.
Regarding `COCC1CC2(CCN(Cc3nc(C)cs3)CC2)CO1` (stereo not given), the INHIBITION was 14.9%.
To `CC(C)(C)c1ccc(S(=O)(=O)CCNC(=O)c2cnccn2)cc1` belongs 26.8%; to `COCC1Cn2nnc(-c3cnn(C)c3)c2CN1Cc1ccc(C)o1` (stereo not given), -1.12%; to `Cn1c(=O)[nH]c(=O)c2c1nc1n2CC(c2ccc(Cl)cc2)O1` (stereo not given), 7.92%.
To `CCn1nc(C)cc1C(=O)NCc1nc(C)no1` belongs 17.5%; to `c1ccc(CN2CCCn3nnc(CNc4ncccn4)c3C2)nc1`, -18.4%.
Under `CC(C)NC(=O)C1CN(C(=O)N(C)C)CC12CCOCC2` (stereo not given) stands 89.2%; under `CCN(Cc1noc(CC(C)C)n1)Cc1cc2ccc(F)cc2[nH]c1=O`, -7.65%.
Consider `CC(C)Cc1cc(C(=O)NCCN2CCCS2(=O)=O)[nH]n1`, for which the INHIBITION amounted to -36.385%.
On to `c1ccc(CCN2CCCC(c3ccnc4nccn34)C2)cc1` (stereo not given), for which the INHIBITION is recorded as 39.1%.
To `CC(C)C(=O)NCCCNC(=O)Nc1cc(-c2ccccc2)ns1` belongs -89.2%.
`COc1ccc2c(c1)C1(CCN(Cc3cnn(C)c3)CC1)N(C)CC2`: the INHIBITION turned out to be -72%.
To `COCCC(Cc1cccc(Br)c1)C(=O)N(C)C` (stereo not given) belongs -28.4%; to `COCCN(CCC#N)Cn1cc(Cl)cn1`, 5.29%; to `Cc1nc(N2CCC(C(O)c3nccn3C)CC2)c2c(C)noc2n1` (stereo not given), 52.2%.
To `CN(C)c1ccc(C(O)CNS(=O)(=O)C2CC2)cc1` (stereo not given) belongs 38.1%; to `CCO[C@H]1CC[C@H]2[C@@H]1OCCN2C(=O)COc1ccccc1`, 62%; to `CC(C)c1noc(CN2CCCC2c2noc(C(C)C)n2)n1` (stereo not given), 29.2%.
With `CCOc1ccc(C(=O)Nc2c(C)nc3ccc(Cl)cn3c2=O)cc1`, the INHIBITION came to 51.6%.
Consider `O=C(CS(=O)(=O)C1CCCC1)NC(c1ccc(F)cc1)C1CC1` (stereo not given), for which the INHIBITION amounted to -32.6%.
Under `CC(=O)N1CCCN(S(=O)(=O)c2cc3ccccc3o2)CC1` stands 16.6%; under `Cc1nc(C(C)NC(=O)c2cn(Cc3ccc(Cl)cc3)nn2)n[nH]1` (stereo not given), 39.9%.
Take `COc1ccc(F)cc1CSCC(=O)N(C)CCC#N`: the INHIBITION was 13.6%.
To `NC(=O)CN1CCCC1c1cncc(Oc2ccc(Cl)cc2)n1` (stereo not given) belongs 13.5%.
Under `CNS(=O)(=O)Cc1ccc(CNc2cncc(-n3cccn3)n2)cc1` stands 44.2%.
